Results reported in PubChem BioAssay.

Experiments:
[1] = system: Human papillomavirus type 1a protein E7 (residues 44-93); assay: HPV1a E7 fragment binders on microarrays, primary screen, biochemical, small-molecule microarray, residues 44-93, 635 nm fluorescence (AID 1108); details: small-molecule microarray binding, fluorescence 635 nm; higher = more signal;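 also: E7 fragment applied at 1 µg/mL in TBST for 1 h at 4 C; score combines spot fluorescence with its signal to noise ratio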
[2] = modulators of HCV replicon luciferase signal, primary screen, HCV replication inhibitor project, Huh7 cells, luciferase reporter (AID 1109); details: 48 h, higher = more signal;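 also: huh7 hepatoma cells harbouring a luciferase neomycin HCV replicon reporter; luciferase luminescence as measure of HCV replicon replication; test concentration not given here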
[3] = biological target: Left-right determination factor 2 (Homo sapiens) (UniProt O00292); assay: LEFTY2 binders on small-molecule microarrays, primary screen, biochemical, small-molecule microarray, 635 nm fluorescence scan (AID 1110); details: LEFTY2 binding, higher = more signal
[4] = biological target: Calmodulin-1 (Homo sapiens) (UniProt P0DP23); assay: CALM1 binders on microarrays, EGTA buffer, profiling panel, biochemical, small-molecule microarray, Cy5-labelled CALM1 (AID 1111); details: Cy5-CALM1 binding fluorescence, higher = more signal;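 also: labelled calmodulin applied in Tris saline Tween buffer holding calcium plus EGTA and DTT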
[5] = biological target: Calmodulin-1 (Homo sapiens) (UniProt P0DP23); assay: calcium-bound CALM1 binders on microarrays, profiling panel, artefact control for SMM control-protein annotation, biochemical, small-molecule microarray, Cy5-labelled CALM1, plus calcium (AID 1112); details: Cy5-CALM1 binding fluorescence, higher = more signal;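 also: score merges spot fluorescence with signal to noise from triplicate slides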
[6] = small-molecule microarray binders of probe aWnt5a, primary screen, biochemical, biotinylated probe, 635/667 nm fluorescence (AID 1113); details: higher = more signal;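 also: score merges 667 nm fluorescence intensity with signal-to-noise per printed feature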
[7] = small-molecule microarray binders of probe aShh, primary screen, biochemical, biotinylated probe, 635/667 nm fluorescence (AID 1114); details: higher = more signal;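 also: probe is biotin-labelled aShh protein from a stem cell growth factor screen; measures binding of labelled protein to compounds printed on the slide; score merges feature fluorescence at 667 nm with signal-to-noise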
[8] = small-molecule microarray binders of probe aNog, primary screen, biochemical, biotinylated probe, 635/667 nm fluorescence (AID 1115); details: higher = more signal;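 also: probe is biotinylated aNog protein used at 0.15 µg/mL for 1 h at 4 C; z-score combines 667 nm fluorescence of each spot with its signal to noise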
[9] = biological target: Torsin-1A-interacting protein 1 (Homo sapiens) (UniProt Q5JTV8); assay: LAP1 binders from COS7 cell lysate, primary screen, small-molecule microarray, 635/667 nm fluorescence (AID 1116); details: COS7-hLAP1 lysate binding, 635 nm fluorescence, higher = more signal
[10] = biological target: Alpha-bungarotoxin (Bungarus multicinctus) (UniProt P60615); assay: alpha-bungarotoxin binders on microarray, profiling panel, artefact control for SMM control protein annotation, biochemical, small-molecule microarray, Alexa647 label, 635/667 nm fluorescence (AID 1117); details: alpha-BTX-A647 binding fluorescence, higher = more signal
Sequence of Alpha-bungarotoxin (Bungarus multicinctus) (P60615 whole entry, looked up): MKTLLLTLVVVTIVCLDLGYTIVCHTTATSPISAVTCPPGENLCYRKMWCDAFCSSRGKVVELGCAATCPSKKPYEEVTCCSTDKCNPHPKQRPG

Sequence of Torsin-1A-interacting protein 1 (Homo sapiens) (Q5JTV8 whole entry, looked up): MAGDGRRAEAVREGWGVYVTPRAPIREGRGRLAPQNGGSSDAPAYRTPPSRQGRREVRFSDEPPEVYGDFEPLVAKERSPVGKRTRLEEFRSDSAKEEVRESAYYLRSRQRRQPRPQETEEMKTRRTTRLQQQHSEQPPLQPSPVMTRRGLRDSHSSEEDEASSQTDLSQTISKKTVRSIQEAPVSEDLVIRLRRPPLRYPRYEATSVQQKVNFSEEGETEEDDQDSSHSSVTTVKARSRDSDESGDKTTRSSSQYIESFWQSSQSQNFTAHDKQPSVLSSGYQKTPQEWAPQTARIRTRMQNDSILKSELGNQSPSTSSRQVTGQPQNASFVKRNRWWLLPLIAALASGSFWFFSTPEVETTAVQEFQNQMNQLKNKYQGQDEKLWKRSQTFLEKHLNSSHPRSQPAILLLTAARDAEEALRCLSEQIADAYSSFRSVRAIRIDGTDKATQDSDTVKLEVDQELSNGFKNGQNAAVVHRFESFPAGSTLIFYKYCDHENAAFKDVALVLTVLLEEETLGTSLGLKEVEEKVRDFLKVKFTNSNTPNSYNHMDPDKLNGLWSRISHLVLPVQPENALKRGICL
Sequence of Left-right determination factor 2 (Homo sapiens) (O00292 whole entry, looked up): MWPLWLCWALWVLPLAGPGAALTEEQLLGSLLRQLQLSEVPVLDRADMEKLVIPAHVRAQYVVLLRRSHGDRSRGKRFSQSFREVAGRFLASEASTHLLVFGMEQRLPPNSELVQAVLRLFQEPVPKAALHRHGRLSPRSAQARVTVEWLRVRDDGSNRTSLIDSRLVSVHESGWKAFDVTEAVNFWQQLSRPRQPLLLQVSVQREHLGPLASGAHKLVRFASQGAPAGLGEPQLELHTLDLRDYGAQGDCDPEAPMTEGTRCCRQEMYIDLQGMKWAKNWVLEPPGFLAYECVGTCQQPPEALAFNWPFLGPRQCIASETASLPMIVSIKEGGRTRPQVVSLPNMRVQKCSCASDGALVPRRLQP

Row | Compound | composite z-score [1] | z-score [2] | composite z-score [3] | composite z-score [4] | composite z-score [5] | composite z-score [6] | composite z-score [7] | composite z-score [8] | composite z-score [9] | composite z-score [10]
1 | C[C@@]1([C@@H](NC(=O)c2ccc(-c3ccccc3)cc2)c2ccc(Cl)cc2)C[C@H]1C1CCCCC1 | 1.34 | -1.18 | 0.279 | 1.42 | 1.2 | 0.0879 | 0.603 | 1.03 | 0.667 | 1.17
2 | COCCOC(=O)N1C(=O)[C@@]2(c3cc(C#CC4(O)CCCCCC4)ccc31)[C@H](c1ccccc1OCCO)N1[C@H](c3ccccc3)[C@H](c3ccccc3)OC(=O)[C@H]1[C@@H]2C(=O)N1CCN(c2ncccn2)CC1 | 0.0525 | -2.18 | 0.46 | 0.156 | -0.0855 | -0.0944 | 0.0328 | 0.612 | 1.35 | 0.509
3 | COC(=O)C(CC#Cc1ccc2c(c1)[C@]1(C(=O)N2)[C@H](c2ccc(OCCO)cc2)N2[C@H](c3ccccc3)[C@H](c3ccccc3)OC(=O)[C@H]2[C@@H]1C(=O)Nc1nc2ccccc2s1)C(=O)OC | 1.4 | -1.65 | 0.582 | 1.55 | 0.489 | -0.0195 | -0.0119 | -0.267 | 1.03 | 1.11
4 | C=C(COC)/C(=C/C[C@@H](OC(=O)c1ccncc1)c1ccc(CO)o1)c1cc(C(=O)OC)ccc1OC | 1.4 | -0.557 | 1.44 | 0.209 | -0.708 | 0.0077 | -0.138 | -0.18 | 0.877 | 0.702
5 | [N-]=[N+]=Nc1ccccc1[C@H]1OC(c2ccc(OCCCO)cc2)=N[C@@]1(CCS(=O)(=O)c1ccccc1)C(N)=O | 0.321 | -0.268 | -0.154 | 1.41 | 0.389 | 0.161 | 0.117 | -0.939 | 1.71 | 1.92
6 | OCCCC1=CC(c2cccs2)N(Cc2cc3c(cc2Br)OCO3)CC1 (stereo not given) | 0.172 | -0.807 | -0.0241 | 0.0466 | -0.16 | -0.137 | -0.0011 | -0.105 | 0.26 | 1.36
7 | COc1cc(COC(C)=O)ccc1OC(C)=O | 0.793 | -0.785 | 0.44 | 0.434 | -0.156 | 0.731 | -0.093 | -0.0878 | 0.299 | -0.0551
8 | CC(C)N1C(=O)C[C@@](C(=O)NCC(F)(F)F)(c2ccc([N+](=O)[O-])cc2)[C@H]1c1ccc(CO)cc1 | 0.627 | -0.672 | -0.383 | -0.273 | -0.411 | -0.178 | -0.372 | -0.368 | -0.0079 | 0.259
9 | COc1ccc([Si](C)(C)[C@H]2[C@H](CC(=O)N3Cc4ccccc4C[C@H]3CO)O[C@@]3(C(=O)N(Cc4cccc(N5CCC5=O)c4)c4ccccc43)[C@@H]2C)cc1 | 1.37 | -3.58 | 0.903 | -0.293 | -1.02 | -0.0425 | 0.2 | 0.0308 | 0.626 | -0.0509
10 | CC(C)[Si](C#Cc1ccc(Oc2ccccc2)cc1)(O[Si](C#Cc1ccc(Oc2ccccc2)cc1)(C(C)C)C(C)C)C(C)C | 0.328 | 0.651 | 0.567 | -0.185 | 0.307 | 0.0561 | -0.0337 | -0.12 | 0.0811 | 0.262
11 | C=CCNC(=O)[C@H]1[C@@H]2C(=O)O[C@@H](c3ccccc3)[C@@H](c3ccccc3)N2[C@@H](c2ccccc2OCCO)[C@]12C(=O)Nc1ccc(C#CCCO)cc12 | 1.39 | -2.26 | 0.607 | -0.231 | -0.09 | 0.0357 | -0.206 | 0.0703 | 0.567 | 0.365
12 | COC(=O)[C@@]1(Cc2ccc(OC)cc2)[C@H]2c3cc(C(=O)N4CCCC4)n(Cc4ccc(O)c(OC)c4)c3C[C@H]2CN1C(=O)c1ccccc1 | 0.425 | -1.78 | -0.114 | 2.7 | 0.957 | 0.755 | 1.04 | 2.35 | 3.25 | 1.25
13 | C=C(C(=O)CC[C@@H](OC(=O)c1cccnc1)c1ccccc1OCCO)C(C)C | -0.139 | -2.35 | 0.373 | -0.948 | -0.895 | -0.0643 | -0.0977 | -0.247 | 1.85 | 0.593
14 | O=C1NC(=O)C2C1C=CC(C(O)c1cccs1)N2Nc1ccc(Cl)cc1Cl (stereo not given) | -1.16 | -0.153 | -0.824 | 0.0484 | 0.243 | -0.212 | 0.0278 | -0.774 | 1.89 | -0.779
15 | Cc1ccc(S[C@]2(C(=O)NCCCN(C)C)CC(=O)N(Cc3cc(C(F)(F)F)cc(C(F)(F)F)c3)[C@@H]2c2ccc(CO)cc2I)cc1 | -0.0139 | -2.1 | -0.664 | 0.325 | 0.764 | 0.299 | 0.242 | 1.73 | 0.215 | 0.0119
16 | CC(C)NC(=O)[C@@]1(c2ccc([N+](=O)[O-])cc2)CC(=O)N(C2CCCCC2)[C@@H]1c1ccc(CO)cc1I | 0.621 | -2.16 | -0.159 | 0.249 | 0.272 | 0.0375 | -0.189 | 0.176 | 0.707 | -0.174
17 | C=CCOC(=O)[C@@H]1[C@H]2C(=O)O[C@H](c3ccccc3)[C@H](c3ccccc3)N2[C@H](c2ccc(OCCOC(=O)[C@H]3C[C@H]4C(=O)N5CCC[C@H]5C(=O)N4[C@H]3c3ccc(O)cc3)cc2)[C@@]12C(=O)Nc1ccc(I)cc12 | 0.453 | -1.5 | 0.928 | 1.02 | -0.181 | -0.203 | 0.285 | -0.326 | 0.65 | 1.61

Row | Compound | composite z-score [1] | z-score [2] | composite z-score [3] | composite z-score [4] | composite z-score [5] | composite z-score [6] | composite z-score [7] | composite z-score [8] | composite z-score [9] | composite z-score [10]
18 | C=CCC(OC(C)=O)[C@@H]1[C@@H](N(Cc2cc3ccccc3o2)C(=O)c2cccc3ccccc23)c2cc(OCCCO)ccc2N1C(=O)c1ccc(-c2ccccc2)cc1 (stereo not given in full) | -0.0367 | 0.0372 | -0.126 | 0.132 | 0.908 | 0.0368 | -0.0553 | -0.219 | 0.235 | 0.359
19 | C=C(/C(=C/C[C@H](OC(C)=O)c1ccccc1OCCO)c1cnc2ccccc2c1)C(C)C | 0.101 | -2.42 | -0.0274 | 0.361 | -0.378 | -0.034 | 0.184 | -0.036 | 0.327 | 1.19
20 | [N-]=[N+]=Nc1ccccc1[C@@H]1OC(c2ccc(OCCCO)cc2)=N[C@]1(Cc1ccccc1)C(=O)N1CCOCC1 | 1.44 | -1.41 | 0.425 | 1.65 | 0.959 | 0.72 | 0.315 | 0.314 | 1.21 | 1.3
21 | C=C(COC)C(=O)CC[C@@H](OC(C)=O)c1ccc(CO)o1 | -0.363 | -0.0928 | 0.747 | -0.401 | -0.515 | -0.0572 | -0.123 | 0.0139 | 0.55 | -0.0178
22 | O=C(CS)NCCCCCCNC(=O)[C@@H]1C[C@@H]2C(=O)N[C@@H](Cc3ccccc3)C(=O)N2[C@@H]1c1cccc(OCCO)c1 | 1.39 | -0.698 | 0.934 | 0.309 | 0.414 | 0.0102 | 0.265 | 0.0637 | 0.585 | 1.2
23 | C=C(CCCC)C(=O)CC[C@@H](OC(=O)c1ccccc1-c1ccccc1C(=O)O)c1ccc(OCCO)cc1 | -0.65 | -2.71 | 0.744 | -0.487 | -0.559 | -0.096 | 0.0278 | 0.094 | 0.881 | 1.05
24 | C=CCNC(=O)[C@H]1[C@@H]2C(=O)O[C@@H](c3ccccc3)[C@@H](c3ccccc3)N2[C@@H](c2ccccc2OCCO)[C@]12C(=O)Nc1ccc(C#CCC(C(=O)OC)C(=O)OC)cc12 | 1.46 | -2.33 | 1.07 | 2.02 | 1.24 | 0.0914 | 0.224 | 0.46 | 1.37 | 2.13
25 | COc1cc2c(cc1O)C(C1CC1)N(Cc1sc3ccccc3c1Cl)CC2 (stereo not given) | 1.39 | -2.87 | -0.423 | 0.131 | 0.469 | -0.0977 | 0.0062 | 0.173 | 1.26 | 0.281
26 | COCCOC(=O)N1C(=O)[C@@]2(c3cc(C#CCCO)ccc31)[C@H](C(=O)N1CCCCCCC1)[C@H]1C(=O)O[C@H](c3ccccc3)[C@H](c3ccccc3)N1[C@@H]2c1ccc(OCCO)cc1 | 1.39 | -0.616 | 1.01 | 2.13 | 1.05 | 0.933 | 0.953 | 1.99 | 3.97 | 2.01
27 | C=C(CCCC)/C(=C/C[C@@H](OC(C)=O)c1ccc(OCCO)cc1)c1cnc2ccccc2c1 | 1.13 | -1.44 | 0.285 | -0.276 | -0.642 | -0.0735 | -0.214 | -0.158 | 0.887 | 1.29
28 | CC1CC/C=C\[C@H]2OC34C=CCN(Cc5ccccc5)C(=O)[C@H]3N(CCCO)C(=O)[C@@H]4C2C(=O)O1 (stereo not given in full) | -0.537 | -1.29 | -2.03 | -0.226 | 0.876 | -0.202 | -0.449 | 0.0522 | -0.0302 | -0.973
29 | COCCOC(=O)N1C(=O)[C@@]2(c3cc(C#CCC(C(=O)OC)C(=O)OC)ccc31)[C@H](C(=O)Nc1nc3ccccc3s1)[C@H]1C(=O)O[C@H](c3ccccc3)[C@H](c3ccccc3)N1[C@@H]2c1ccccc1OCCO | 0.142 | -1.52 | 0.6 | 1.69 | 0.72 | -0.0445 | 0.151 | 0.106 | 0.886 | 2.2
30 | COCCOC(=O)N1C(=O)[C@@]2(c3ccccc31)[C@H](c1ccccc1OCCO)N1[C@H](c3ccccc3)[C@H](c3ccccc3)OC(=O)[C@H]1[C@@H]2C(=O)N1CCN(c2ncccn2)CC1 | 0.771 | -2.73 | 0.567 | 1.69 | 0.614 | -0.096 | 0.199 | 0.441 | 1.24 | 1.46
31 | COc1ccc(CCNC(=O)[C@@]2(Sc3ccc(C)cc3)CC(=O)N(C3Cc4ccccc4C3)[C@@H]2c2ccc(CO)cc2I)cc1 | 0.615 | -2.48 | -0.911 | 0.113 | 0.795 | -0.0398 | -0.0234 | 0.136 | 0.548 | 1.59
32 | CC#CC(=O)Oc1ccccc1C=CC(=O)OCC | 0.793 | -2.16 | 0.136 | 0.0515 | -0.27 | -0.096 | -0.0709 | -0.256 | 0.045 | 0.115
33 | COc1ccc(CCNC(=O)[C@@]2(Sc3ccc(C)cc3)CC(=O)N(C(C)C)[C@@H]2c2ccc(CO)cc2I)cc1 | 0.536 | -2.41 | -1.09 | -0.434 | 0.428 | -0.225 | -0.0553 | 0.905 | 0.341 | -0.333
